Legend:
[1] = molecular target: T1, Ephrin type-B receptor 1 (Homo sapiens) (UniProt P54762); settings: at 10 µM
T1 sequence (whole entry): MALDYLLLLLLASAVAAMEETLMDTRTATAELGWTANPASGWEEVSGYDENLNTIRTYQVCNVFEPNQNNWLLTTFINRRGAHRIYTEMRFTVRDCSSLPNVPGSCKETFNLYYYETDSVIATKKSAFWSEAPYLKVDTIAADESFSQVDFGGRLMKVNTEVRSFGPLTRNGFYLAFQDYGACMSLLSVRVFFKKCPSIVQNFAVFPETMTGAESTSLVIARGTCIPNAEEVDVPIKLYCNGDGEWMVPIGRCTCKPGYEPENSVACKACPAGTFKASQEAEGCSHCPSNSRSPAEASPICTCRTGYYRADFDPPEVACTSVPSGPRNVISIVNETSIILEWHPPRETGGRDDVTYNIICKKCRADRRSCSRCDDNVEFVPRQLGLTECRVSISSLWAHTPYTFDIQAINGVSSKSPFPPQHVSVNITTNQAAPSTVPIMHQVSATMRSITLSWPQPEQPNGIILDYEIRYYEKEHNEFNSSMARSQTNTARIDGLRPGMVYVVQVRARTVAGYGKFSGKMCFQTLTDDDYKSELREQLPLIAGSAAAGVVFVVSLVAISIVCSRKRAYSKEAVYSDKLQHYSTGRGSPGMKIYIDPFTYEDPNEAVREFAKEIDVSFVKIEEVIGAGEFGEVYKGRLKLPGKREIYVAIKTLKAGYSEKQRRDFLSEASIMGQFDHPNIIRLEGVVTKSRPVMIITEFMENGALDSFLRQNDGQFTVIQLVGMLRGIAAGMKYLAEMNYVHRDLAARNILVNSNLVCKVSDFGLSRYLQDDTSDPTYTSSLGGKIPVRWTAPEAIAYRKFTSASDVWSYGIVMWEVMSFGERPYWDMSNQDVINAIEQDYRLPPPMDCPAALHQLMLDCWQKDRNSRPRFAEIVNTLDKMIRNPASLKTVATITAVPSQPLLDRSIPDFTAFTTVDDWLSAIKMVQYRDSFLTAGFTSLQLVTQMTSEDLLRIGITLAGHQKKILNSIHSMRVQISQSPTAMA

[2] = molecular target: T2, Ephrin type-B receptor 2 (Homo sapiens) (UniProt P29323); settings: at 1 µM
T2 sequence (whole entry): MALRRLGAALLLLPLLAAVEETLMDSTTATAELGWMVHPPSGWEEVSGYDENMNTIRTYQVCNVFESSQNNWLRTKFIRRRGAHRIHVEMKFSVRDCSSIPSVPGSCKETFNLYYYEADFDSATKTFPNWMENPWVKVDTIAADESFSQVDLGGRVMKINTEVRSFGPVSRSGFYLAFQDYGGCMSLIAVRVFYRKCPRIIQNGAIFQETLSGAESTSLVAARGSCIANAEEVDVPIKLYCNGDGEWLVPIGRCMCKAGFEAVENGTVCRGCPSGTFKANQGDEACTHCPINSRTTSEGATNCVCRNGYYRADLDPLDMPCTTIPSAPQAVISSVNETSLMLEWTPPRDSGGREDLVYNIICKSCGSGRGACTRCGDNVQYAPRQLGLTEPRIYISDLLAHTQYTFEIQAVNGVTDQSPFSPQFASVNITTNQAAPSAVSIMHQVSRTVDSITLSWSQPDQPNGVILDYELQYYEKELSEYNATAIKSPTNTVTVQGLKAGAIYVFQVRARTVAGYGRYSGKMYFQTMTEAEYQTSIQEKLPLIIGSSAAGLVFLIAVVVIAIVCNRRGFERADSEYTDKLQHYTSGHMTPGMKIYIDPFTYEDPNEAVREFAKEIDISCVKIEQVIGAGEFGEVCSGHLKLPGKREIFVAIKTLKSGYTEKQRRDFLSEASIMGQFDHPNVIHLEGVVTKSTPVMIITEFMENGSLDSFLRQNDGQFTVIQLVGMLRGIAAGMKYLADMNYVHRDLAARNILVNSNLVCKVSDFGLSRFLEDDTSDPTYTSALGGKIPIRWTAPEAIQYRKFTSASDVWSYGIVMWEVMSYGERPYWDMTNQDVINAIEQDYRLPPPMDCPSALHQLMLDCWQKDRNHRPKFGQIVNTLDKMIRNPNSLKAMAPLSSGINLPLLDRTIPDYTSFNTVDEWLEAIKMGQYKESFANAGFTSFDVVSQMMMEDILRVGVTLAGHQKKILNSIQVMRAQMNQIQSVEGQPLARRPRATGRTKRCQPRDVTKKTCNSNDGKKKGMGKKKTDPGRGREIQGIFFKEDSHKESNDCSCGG

[3] = molecular target: T2, Ephrin type-B receptor 2 (Homo sapiens); settings: at 10 µM
[4] = molecular target: T3, Ephrin type-B receptor 3 (Homo sapiens) (UniProt P54753); settings: at 1 µM
T3 sequence (whole entry): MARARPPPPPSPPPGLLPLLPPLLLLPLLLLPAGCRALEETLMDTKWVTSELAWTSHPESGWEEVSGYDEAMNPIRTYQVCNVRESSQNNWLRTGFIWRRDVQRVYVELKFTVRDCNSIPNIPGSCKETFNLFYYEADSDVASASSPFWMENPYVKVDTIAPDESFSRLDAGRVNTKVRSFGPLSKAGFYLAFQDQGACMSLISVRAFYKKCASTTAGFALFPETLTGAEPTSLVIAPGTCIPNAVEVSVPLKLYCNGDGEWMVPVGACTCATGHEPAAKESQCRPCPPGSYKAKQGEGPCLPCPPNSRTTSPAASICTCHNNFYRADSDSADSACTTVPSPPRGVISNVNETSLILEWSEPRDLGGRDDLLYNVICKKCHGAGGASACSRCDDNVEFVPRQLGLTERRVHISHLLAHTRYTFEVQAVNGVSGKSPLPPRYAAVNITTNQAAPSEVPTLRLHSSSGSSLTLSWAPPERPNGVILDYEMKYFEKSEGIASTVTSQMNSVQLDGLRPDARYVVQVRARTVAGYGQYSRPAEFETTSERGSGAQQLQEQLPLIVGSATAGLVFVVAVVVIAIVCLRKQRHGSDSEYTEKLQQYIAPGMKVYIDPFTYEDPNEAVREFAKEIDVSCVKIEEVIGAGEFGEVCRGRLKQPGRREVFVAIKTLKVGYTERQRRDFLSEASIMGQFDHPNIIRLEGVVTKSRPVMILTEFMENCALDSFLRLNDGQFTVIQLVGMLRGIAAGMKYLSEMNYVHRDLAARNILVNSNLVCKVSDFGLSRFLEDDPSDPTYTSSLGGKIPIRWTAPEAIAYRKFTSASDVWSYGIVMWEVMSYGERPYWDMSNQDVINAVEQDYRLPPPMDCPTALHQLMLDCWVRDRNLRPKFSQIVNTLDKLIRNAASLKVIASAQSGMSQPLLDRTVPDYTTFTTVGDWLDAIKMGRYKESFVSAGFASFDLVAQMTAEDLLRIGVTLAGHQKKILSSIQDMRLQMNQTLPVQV

[5] = molecular target: T3, Ephrin type-B receptor 3 (Homo sapiens); settings: at 10 µM
[6] = molecular target: T4, Ephrin type-B receptor 4 (Homo sapiens) (UniProt P54760); settings: at 1 µM
T4 sequence (whole entry): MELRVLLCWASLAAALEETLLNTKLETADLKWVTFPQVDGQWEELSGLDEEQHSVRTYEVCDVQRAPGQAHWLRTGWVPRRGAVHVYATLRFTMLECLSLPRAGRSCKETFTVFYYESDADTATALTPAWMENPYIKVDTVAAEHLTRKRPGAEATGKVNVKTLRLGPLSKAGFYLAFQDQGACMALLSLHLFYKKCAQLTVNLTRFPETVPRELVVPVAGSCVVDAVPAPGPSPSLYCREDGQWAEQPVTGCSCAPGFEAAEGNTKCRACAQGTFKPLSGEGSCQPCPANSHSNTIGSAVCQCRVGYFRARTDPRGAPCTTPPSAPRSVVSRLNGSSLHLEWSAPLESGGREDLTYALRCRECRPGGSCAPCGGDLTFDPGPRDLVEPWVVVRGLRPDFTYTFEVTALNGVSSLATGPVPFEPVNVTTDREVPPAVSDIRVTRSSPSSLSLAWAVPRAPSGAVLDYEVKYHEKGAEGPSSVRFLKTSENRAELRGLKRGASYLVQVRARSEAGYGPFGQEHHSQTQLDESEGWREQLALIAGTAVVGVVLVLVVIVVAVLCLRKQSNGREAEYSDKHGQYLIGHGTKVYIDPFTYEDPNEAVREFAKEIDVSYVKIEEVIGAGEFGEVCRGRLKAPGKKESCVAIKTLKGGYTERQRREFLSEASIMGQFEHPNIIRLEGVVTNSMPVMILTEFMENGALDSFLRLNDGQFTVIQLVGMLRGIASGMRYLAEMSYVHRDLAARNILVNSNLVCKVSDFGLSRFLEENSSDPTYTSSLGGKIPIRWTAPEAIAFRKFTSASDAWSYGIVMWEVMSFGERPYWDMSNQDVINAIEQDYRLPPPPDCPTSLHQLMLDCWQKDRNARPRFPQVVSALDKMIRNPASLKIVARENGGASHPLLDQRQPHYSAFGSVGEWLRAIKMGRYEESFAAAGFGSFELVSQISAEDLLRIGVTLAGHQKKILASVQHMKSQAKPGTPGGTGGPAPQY

[7] = molecular target: T4, Ephrin type-B receptor 4 (Homo sapiens); settings: at 10 µM
[8] = molecular target: Receptor tyrosine-protein kinase erbB-4 (Homo sapiens) (UniProt Q15303); settings: at 1 µM
[9] = molecular target: Receptor tyrosine-protein kinase erbB-4 (Homo sapiens) (UniProt Q15303); settings: at 10 µM
[10] = molecular target: Focal adhesion kinase 1 (Homo sapiens) (UniProt Q05397); settings: at 1 µM
[11] = molecular target: Focal adhesion kinase 1 (Homo sapiens) (UniProt Q05397); settings: at 10 µM
[12] = molecular target: Fibroblast growth factor receptor 1 (Homo sapiens) (UniProt P11362); settings: at 1 µM
[13] = molecular target: Fibroblast growth factor receptor 1 (Homo sapiens) (UniProt P11362); settings: at 10 µM
[14] = molecular target: Fibroblast growth factor receptor 2 (Homo sapiens) (UniProt P21802); settings: at 1 µM
[15] = molecular target: Fibroblast growth factor receptor 2 (Homo sapiens) (UniProt P21802); settings: at 10 µM
[16] = molecular target: Fibroblast growth factor receptor 3 (Homo sapiens) (UniProt P22607); settings: at 1 µM
[17] = molecular target: Fibroblast growth factor receptor 3 (Homo sapiens) (UniProt P22607); settings: at 10 µM
[18] = molecular target: Fibroblast growth factor receptor 4 (Homo sapiens) (UniProt P22455); settings: at 1 µM
[19] = molecular target: Fibroblast growth factor receptor 4 (Homo sapiens) (UniProt P22455); settings: at 10 µM
[20] = molecular target: Tyrosine-protein kinase Fer (Homo sapiens) (UniProt P16591); settings: at 1 µM
Tyrosine-protein kinase Fer (Homo sapiens), sequence (P16591 whole entry, looked up): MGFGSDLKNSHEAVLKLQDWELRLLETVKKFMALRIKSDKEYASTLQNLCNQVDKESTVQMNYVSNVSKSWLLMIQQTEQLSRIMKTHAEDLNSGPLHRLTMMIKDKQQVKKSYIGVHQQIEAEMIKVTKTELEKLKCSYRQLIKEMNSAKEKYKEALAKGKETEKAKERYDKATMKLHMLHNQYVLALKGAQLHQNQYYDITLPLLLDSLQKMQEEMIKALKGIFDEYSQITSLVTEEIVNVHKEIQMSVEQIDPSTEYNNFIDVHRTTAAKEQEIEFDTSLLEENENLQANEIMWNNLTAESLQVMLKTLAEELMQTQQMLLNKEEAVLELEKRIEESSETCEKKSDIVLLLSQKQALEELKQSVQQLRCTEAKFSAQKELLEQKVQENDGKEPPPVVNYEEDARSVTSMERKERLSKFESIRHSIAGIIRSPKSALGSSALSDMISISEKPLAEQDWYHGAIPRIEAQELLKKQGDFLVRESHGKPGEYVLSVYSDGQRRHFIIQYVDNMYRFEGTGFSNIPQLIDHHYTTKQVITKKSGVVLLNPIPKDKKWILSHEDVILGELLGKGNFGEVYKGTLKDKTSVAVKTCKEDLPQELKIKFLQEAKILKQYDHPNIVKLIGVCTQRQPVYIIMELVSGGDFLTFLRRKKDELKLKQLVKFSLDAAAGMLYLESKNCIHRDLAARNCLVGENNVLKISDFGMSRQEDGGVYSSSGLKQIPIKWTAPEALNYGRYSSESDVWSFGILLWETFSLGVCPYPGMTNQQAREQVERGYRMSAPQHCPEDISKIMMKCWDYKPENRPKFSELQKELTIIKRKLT

Receptor tyrosine-protein kinase erbB-4 (Homo sapiens), sequence (Q15303 whole entry): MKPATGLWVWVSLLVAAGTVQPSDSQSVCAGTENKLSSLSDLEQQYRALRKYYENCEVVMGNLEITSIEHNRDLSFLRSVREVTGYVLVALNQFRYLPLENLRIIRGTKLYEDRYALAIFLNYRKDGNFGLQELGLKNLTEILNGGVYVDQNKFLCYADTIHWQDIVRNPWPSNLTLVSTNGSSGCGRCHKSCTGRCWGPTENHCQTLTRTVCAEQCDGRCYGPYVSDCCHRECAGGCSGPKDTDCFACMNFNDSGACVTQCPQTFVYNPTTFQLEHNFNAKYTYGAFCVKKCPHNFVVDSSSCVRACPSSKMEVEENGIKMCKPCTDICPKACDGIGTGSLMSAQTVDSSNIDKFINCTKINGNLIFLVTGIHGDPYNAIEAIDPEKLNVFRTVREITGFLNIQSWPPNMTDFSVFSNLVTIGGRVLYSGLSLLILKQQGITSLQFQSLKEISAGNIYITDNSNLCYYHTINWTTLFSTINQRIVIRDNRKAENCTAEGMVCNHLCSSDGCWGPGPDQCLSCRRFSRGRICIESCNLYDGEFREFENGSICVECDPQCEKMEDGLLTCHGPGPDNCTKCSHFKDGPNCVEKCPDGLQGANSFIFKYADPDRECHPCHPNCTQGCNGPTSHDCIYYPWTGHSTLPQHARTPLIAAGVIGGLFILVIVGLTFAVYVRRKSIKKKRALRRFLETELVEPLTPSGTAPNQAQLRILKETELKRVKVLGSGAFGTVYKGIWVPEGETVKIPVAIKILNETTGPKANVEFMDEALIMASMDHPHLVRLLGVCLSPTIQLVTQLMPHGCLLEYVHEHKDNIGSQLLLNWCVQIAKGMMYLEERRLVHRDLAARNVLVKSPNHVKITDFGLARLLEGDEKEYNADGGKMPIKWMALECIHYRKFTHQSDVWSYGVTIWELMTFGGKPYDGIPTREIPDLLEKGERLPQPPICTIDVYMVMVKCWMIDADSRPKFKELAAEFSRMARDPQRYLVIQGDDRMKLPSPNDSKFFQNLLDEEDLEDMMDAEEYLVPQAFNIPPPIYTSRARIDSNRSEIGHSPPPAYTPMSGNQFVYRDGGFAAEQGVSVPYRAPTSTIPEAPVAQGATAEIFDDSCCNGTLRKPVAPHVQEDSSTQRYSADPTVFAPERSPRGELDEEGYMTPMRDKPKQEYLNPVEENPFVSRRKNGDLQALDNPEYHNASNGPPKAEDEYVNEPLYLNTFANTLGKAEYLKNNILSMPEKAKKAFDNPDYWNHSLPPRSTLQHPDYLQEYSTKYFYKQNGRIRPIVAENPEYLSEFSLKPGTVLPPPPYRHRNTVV
Fibroblast growth factor receptor 4 (Homo sapiens), sequence (P22455 22-802 limits assumed): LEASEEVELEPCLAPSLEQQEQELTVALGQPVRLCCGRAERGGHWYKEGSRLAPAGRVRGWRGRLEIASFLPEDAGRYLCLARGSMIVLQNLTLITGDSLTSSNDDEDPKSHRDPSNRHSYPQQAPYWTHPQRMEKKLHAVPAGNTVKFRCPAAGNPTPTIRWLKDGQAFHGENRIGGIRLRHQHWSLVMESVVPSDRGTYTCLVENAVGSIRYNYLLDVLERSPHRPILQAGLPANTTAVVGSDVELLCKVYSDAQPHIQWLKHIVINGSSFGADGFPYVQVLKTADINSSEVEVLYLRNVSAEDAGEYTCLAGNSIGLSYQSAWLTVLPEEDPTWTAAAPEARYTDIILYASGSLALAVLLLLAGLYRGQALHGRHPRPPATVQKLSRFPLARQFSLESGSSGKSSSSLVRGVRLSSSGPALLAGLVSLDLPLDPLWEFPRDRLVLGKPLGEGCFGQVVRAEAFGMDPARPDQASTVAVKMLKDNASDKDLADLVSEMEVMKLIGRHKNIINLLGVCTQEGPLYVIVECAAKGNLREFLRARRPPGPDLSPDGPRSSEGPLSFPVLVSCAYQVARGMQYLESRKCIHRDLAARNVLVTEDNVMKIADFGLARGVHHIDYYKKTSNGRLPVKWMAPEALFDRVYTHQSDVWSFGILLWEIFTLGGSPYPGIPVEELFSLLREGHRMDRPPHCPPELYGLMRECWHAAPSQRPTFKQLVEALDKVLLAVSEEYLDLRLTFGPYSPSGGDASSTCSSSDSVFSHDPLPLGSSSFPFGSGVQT
Focal adhesion kinase 1 (Homo sapiens), sequence (Q05397 2-1052 limits assumed): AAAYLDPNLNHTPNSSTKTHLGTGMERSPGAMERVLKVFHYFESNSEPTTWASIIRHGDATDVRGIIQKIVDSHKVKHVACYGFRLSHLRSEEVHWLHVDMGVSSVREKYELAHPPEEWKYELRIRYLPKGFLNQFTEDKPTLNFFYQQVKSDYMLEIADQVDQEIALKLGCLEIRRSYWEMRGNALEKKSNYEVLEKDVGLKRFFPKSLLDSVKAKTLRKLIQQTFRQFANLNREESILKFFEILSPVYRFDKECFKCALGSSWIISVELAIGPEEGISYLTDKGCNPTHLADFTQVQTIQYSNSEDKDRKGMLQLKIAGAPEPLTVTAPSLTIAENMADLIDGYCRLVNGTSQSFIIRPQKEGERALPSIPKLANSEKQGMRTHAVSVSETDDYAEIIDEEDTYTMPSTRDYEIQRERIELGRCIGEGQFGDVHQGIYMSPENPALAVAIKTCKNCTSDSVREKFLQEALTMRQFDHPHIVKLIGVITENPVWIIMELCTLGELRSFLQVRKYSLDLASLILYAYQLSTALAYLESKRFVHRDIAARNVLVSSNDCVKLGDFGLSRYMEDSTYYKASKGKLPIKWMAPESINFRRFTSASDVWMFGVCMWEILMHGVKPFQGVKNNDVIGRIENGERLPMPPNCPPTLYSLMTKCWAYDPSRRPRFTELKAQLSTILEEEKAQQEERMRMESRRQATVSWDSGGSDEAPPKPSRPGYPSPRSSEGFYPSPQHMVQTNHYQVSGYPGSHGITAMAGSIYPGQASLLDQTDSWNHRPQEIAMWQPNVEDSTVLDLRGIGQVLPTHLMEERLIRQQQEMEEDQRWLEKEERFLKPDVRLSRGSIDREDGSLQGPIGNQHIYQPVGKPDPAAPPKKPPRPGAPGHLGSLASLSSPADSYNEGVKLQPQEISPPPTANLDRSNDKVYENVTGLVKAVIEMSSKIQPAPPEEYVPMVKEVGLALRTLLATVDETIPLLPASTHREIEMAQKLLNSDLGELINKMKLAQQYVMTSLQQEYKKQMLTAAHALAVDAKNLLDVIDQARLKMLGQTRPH
Fibroblast growth factor receptor 3 (Homo sapiens), sequence (P22607 23-806 limits assumed): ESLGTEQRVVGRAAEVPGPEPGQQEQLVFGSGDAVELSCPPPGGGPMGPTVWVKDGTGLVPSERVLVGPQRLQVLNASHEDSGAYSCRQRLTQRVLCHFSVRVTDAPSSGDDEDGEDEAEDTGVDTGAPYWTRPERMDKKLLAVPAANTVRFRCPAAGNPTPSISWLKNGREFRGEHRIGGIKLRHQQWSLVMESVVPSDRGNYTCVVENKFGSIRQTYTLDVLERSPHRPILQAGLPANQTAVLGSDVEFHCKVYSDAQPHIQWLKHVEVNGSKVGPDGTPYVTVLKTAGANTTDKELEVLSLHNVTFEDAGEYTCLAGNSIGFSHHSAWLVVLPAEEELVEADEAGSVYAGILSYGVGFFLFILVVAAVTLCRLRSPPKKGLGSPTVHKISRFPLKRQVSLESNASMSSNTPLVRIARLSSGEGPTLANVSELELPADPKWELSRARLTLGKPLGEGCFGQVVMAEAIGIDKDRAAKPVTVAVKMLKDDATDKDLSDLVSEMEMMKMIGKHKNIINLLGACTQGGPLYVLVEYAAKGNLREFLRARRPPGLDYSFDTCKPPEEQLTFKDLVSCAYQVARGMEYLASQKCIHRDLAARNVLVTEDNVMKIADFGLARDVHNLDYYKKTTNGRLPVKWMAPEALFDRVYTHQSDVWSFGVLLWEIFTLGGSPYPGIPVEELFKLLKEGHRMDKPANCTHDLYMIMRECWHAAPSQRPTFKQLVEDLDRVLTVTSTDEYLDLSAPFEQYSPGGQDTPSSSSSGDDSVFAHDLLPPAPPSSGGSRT

| Structure (SMILES) | residual activity [1] | residual activity [2] | residual activity [3] | residual activity [4] | residual activity [5] | residual activity [6] | residual activity [7] | residual activity [8] | residual activity [9] | residual activity [10] | residual activity [11] | residual activity [12] | residual activity [13] | residual activity [14] | residual activity [15] | residual activity [16] | residual activity [17] | residual activity [18] | residual activity [19] | residual activity [20] |
| --- | --- | --- | --- | --- | --- | --- | --- | --- | --- | --- | --- | --- | --- | --- | --- | --- | --- | --- | --- | --- |
| COc1cccc(-c2cc(=O)c3ccccc3o2)c1N | 100% | 118% | 132% | 107% (inactive) | 112% | 94% | 109% | 90% | 93% | 115% | 116% | 143% | 105% | 102% | 92% | 100% | 99% | 128% | 98% | 107% |
| CC#CC(=O)Nc1cc2c(Nc3ccc(F)c(Cl)c3)ncnc2cn1 | 98% | 110% | 107% | 115% (inactive) | 102% | 87% | 108% | 16% | 14% | 133% | 99% | 97% | 80% | 91% | 113% | 86% | 125% | 116% | 96% | 108% |
| O=C1NC(=O)c2cc(Nc3ccc(F)cc3)c(Nc3ccc(F)cc3)cc21 | 60% | 105% | 69% | 100% (inactive) | 105% | 95% | 56% | 87% | 35% | 137% | 89% | 85% | 135% | 101% | 82% | 114% | 103% | 142% | 93% | 109% |
| O=C(O)c1ccc2c3c1cccc3c(=O)n1c3ccccc3nc21 | 98% | 105% | 108% | 98% (inactive) | 110% | 102% | 100% | 105% | 95% | 112% | 100% | 94% | 75% | 110% | 78% | 98% | 92% | 112% | 96% | 81% |
| CCN(CC)CCCCN1c2ccccc2Oc2ccc(Cl)cc21 | 117% | 122% | 121% | 106% (inactive) | 132% | 109% | 133% | 102% | 95% | 144% | 108% | 113% | 82% | 108% | 112% | 110% | 99% | 129% | 90% | 117% |
| O=C1NC(=O)/C(=C/c2ccc3c(c2)OC(F)(F)O3)S1 | 106% | 108% | 110% | 125% (inactive) | 109% | 118% | 121% | 98% | 101% | 112% | 95% | 116% | 99% | 92% | 101% | 111% | 112% | 116% | 94% | 107% |
| O=C1Nc2cc(Br)ccc2/C1=C1/Nc2ccccc2/C1=N\O | 42% | 33% | 22% | 100% (inactive) | 95% | 17% | 4% | 84% | 88% | 59% | 15% | 3% | 3% | 16% | 18% | 59% | 54% | 67% | 35% | 86% |
